# Assay outcomes from PubChem BioAssay.
# Rows were chosen to be rich in hits. Some 4.2% of all compounds tested hit in one or more screens of this group.
# AHR activator = AHR activators, primary screen, cell-based, luminescence, luciferase reporter, human. Aryl hydrocarbon receptor (Homo sapiens), P35869. AHR-responsive luciferase reporter cells. activation, % at 5 µM. hit rate 2.5% among 320,000. AID 2796, 2010; in the data active means activation above about 47%;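 further: 0% = vehicle wells and 100% = reference agonist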
# Target sequence (P35869 whole entry, looked up): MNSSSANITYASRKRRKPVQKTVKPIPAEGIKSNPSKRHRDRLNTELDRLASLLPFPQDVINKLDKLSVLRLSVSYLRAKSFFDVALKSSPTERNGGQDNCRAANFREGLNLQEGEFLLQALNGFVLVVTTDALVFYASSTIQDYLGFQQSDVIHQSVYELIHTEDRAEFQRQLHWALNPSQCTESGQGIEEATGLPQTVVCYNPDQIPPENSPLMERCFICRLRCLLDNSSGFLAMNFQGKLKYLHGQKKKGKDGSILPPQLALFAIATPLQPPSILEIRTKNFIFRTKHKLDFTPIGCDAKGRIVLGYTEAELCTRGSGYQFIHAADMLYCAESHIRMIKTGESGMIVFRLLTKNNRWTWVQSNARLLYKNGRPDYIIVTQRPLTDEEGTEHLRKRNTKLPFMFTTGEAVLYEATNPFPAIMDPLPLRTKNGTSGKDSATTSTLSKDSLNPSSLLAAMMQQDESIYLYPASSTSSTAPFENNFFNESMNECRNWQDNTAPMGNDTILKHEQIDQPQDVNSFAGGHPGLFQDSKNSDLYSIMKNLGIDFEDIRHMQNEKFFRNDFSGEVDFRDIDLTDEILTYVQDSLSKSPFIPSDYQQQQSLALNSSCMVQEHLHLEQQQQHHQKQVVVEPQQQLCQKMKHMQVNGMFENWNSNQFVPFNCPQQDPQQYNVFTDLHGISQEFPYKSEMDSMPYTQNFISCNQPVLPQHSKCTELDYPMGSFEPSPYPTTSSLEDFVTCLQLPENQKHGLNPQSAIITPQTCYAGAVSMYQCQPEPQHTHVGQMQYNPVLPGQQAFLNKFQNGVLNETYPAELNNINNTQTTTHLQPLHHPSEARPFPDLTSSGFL
# MITF act = activators of MITF-driven TRPM1 promoter reporter, primary screen, cell-based, SK-MEL-5, luciferase, single point. hit rate 0.75% among 300,000. activation, % at 12.5 µM. AID 588334, 2011. SK-MEL-5 TRPM1-promoter luciferase, 24 h; % of positive control, neutral wells = 0;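 active means mean activation of at least 80% with every replicate also reaching 80%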;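 further: 0% = neutral control wells and 100% = parthenolide positive control wells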
# GAA850 FXN act = FXN promoter activators, primary screen, cell-based, luciferase luminescence, HEK293 lucGAA850. HEK293 lucGAA850 FXN promoter luciferase reporter, 24 h; percent of 10 µM SAHA response. activation, % at 6 µM. hit rate 0.56% among 360,000. AID 540364, 2011;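 active means activation above the average of all compounds screened plus 3 SD, cutoff fixed separately per campaign, cut at about 7.5% in these data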;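 further: 0% = DMSO wells and 100% = 10 µM SAHA wells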
# esBAF inh = Bmi1 luciferase reporter increase in mESCs, primary screen, esBAF inhibitor project, mouse ES cells, Bmi1 luciferase knock-in, single point. 24 h; 100% = twice the neutral-well signal. reporter increase, % at 12.5 µM. hit rate 2% among 350,000. AID 602393, 2012; in the data active means activation above about 40%;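 further: 0% = median of the plate's neutral control wells and 100% = double that signal; a rise in the Bmi1 reporter signal indicates esBAF inhibition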
# Wnt act = Wnt/beta-catenin pathway activators, primary screen, cell-based, plate reader, single point; hit rate 1.2% among 300,000; activation, % at 9.35 µM; Wnt/beta-catenin reporter cell assay, activator; in the data active means activation above about 30%, passing the limit was not always enough;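 further: 0% = neutral control wells and 100% = positive control wells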
# Numbers without * were called inactive; ? = inconclusive; . = no result shown.
SMILES,AHR activator,MITF act,GAA850 FXN act,esBAF inh,Wnt act
CC(C)NC(=O)c1cc(-c2cccs2)on1,-3,.,3,35,55*
CC(C)(C)c1ccc(C(=O)Nc2ccccc2Cl)cc1,10,42,3,.,.
O=C(N/N=C/C=C/c1ccccc1[N+](=O)[O-])c1cccnc1,72*,-5,0,-8,-1
C/C=C/c1ccc([C@@H]2[C@@H](CN(C)C(=O)C3CC3)N(C(=O)C3CC3)[C@H]2CO)cc1,.,.,.,-4,.
O=C(Nc1ccc(F)cc1)c1c(Cl)nc2ccccn12,58*,28,1,50*,5
CCC(SC1=Nc2ccccc2C2=NC(CC(C)C)C(=O)N12)C(=O)Nc1ccc2c(c1)OCO2 (stereo not drawn),30,11,-4,51*,6
C[C@@H]1CN([C@@H](C)CO)C(=O)c2c(c3ccccc3n2C)-c2ccccc2CO[C@H]1CN(C)C(=O)[C@H]1CCCN1C,.,.,.,-3,.
CN1CCS/C1=C/C=C1\SC(=S)N(CC(=O)O)C1=O,-2,9,0,-11,-3
COc1ccc(NC(=O)c2ccccc2O)c(OC)c1,13,58,4,53*,19
CCOc1cccc2cc(-c3csc(NC(=O)CCC(=O)NCCN4CCCCC4C)n3)c(=O)oc12 (stereo not drawn),28,110*,1,14,-1
CN1CCN(c2ccc(NC(=O)Cc3ccccc3)cc2)CC1,11,67,4,14,27
C[C@@H]1CN([C@H](C)CO)S(=O)(=O)c2ccc(-c3ccccc3F)cc2O[C@@H]1CN(C)Cc1ccncc1,.,.,.,1,.
O=C(COc1ccccc1F)N/N=C1\CCCc2ccccc21,15,71,5,61*,33*
COc1ccccc1C(=O)Nc1c(-c2ccccc2)nc2ccccn12,13,-9,-2,-4,-1
O=C(Nc1cccc(Cl)c1)N1C[C@H]2[C@@H](c3ccccc31)[C@H](CO)N2C(=O)c1cccnc1,.,.,.,15,.
COC(=O)[C@H]1[C@H](CO)[C@H]2Cn3c(ccc(-c4cccnc4)c3=O)[C@H]2N1Cc1ccccc1F,.,.,.,2,.
COc1ccc(NC(C)=O)c(C)c1,1,-2,-1,.,-1
CCCNC(=O)N1C[C@@H](C)[C@@H](OC)CN(C)C(=O)c2cc(NC(C)=O)ccc2OC[C@H]1C,.,.,.,1,.
C[C@H](CO)N1C[C@H](C)[C@@H](CN(C)S(=O)(=O)c2ccc(F)cc2)Oc2ccc(NC(=O)Cc3cn(C)c4ccccc34)cc2CC1=O,.,.,.,-1,.
CCc1c(C)nc2cc(-c3ccccc3)[nH]n2c1=O,45,33,4,25,19
Cc1nc2c(ccc3nc(NC(=O)C4CC4)sc32)s1,41,-20,0,68*,5
CCCN(C)C[C@@H]1Oc2cc(C#CCC3CCCC3)ccc2S(=O)(=O)N([C@H](C)CO)C[C@H]1C,.,.,.,-3,.
NS(=O)(=O)c1ccc2nc(NC(=O)CS(=O)(=O)c3ccccc3)sc2c1,-1,16,-1,1,-2
S=C(NCc1cccs1)Nc1cccc(Cl)c1,2,5,-1,7,1
COC(=O)CCc1c(C)c(C(=O)c2ccc(F)cc2)c2ccccn12,4,3,-1,.,5
SMILES,AHR activator,MITF act,GAA850 FXN act,esBAF inh,Wnt act
O=C(O)C[C@H]1C[C@@H]2c3cc(NC(=O)CC4CC4)ccc3O[C@@H]2[C@H](CO)O1,.,.,.,0,.
Cc1cccc(C(=O)Nc2sc3c(c2C(=O)O)CCCC3)c1,8,-7,-4,72*,9
CN(C)c1ccc(-n2cc3c(=O)n(C)c(=O)n(C)c3c2)cc1,12,70,2,71*,.
C[C@@H]1CCCCO[C@@H](CN(C)S(=O)(=O)c2ccc(F)cc2)[C@H](C)CN([C@@H](C)CO)C(=O)c2cc(NC(=O)C3CCCCC3)ccc2O1,.,.,.,3,.
Cc1ccn2c(Cc3ccccc3)c(-c3ccc(F)cc3)nc2c1,.,.,4,45*,12
Fc1ccccc1Nc1nc(-c2ccncc2)nc2ccccc12,56*,12,2,.,1
Cc1ccccc1-c1nnc(-c2ccc(Cl)cc2)o1,54*,31,5,36,25
CCCNC(=O)c1cc(-c2ccc3c(c2)OCO3)on1,7,53,2,-10,33*
C[C@@H]1CN([C@H](C)CO)C(=O)c2cc(NC(=O)CCN3CCOCC3)ccc2O[C@@H]1CN(C)Cc1ccc2c(c1)OCO2,.,.,.,0,.
COCC#Cc1ccc2c(c1)O[C@H](CN(C)Cc1ccccc1)[C@@H](C)CN([C@@H](C)CO)S2(=O)=O,.,.,.,-2,.
Cn1c(CN2CCCC2)nc2cc(NC(=O)c3ccc(Cl)cc3)ccc21,15,26,4,53*,2
CN(C)C(=O)C[C@H]1CC[C@@H]2[C@H](COC[C@H](O)CN2S(=O)(=O)c2ccccc2Cl)O1,.,.,.,-2,.
Cc1ccc(NCc2ccccc2O)c(C)c1,-1,21,2,.,4
CCC(=O)Nc1ccc(OC)cc1OC,12,-14,0,.,.
O=C(NC1CCCCCC1)C(=S)NC1CCCCC1,2,64,0,.,33*
CCOC(=O)c1cnn2c(C)cc(-c3ccccc3)nc12,0,.,4,.,43*
COc1cc(-c2cc(=O)c3ccccc3o2)ccc1O,77*,.,6,38,28
CCc1cc2c(=O)c(-c3cscn3)coc2cc1O,74*,25,0,90*,5
Cn1c2ccccc2c(=O)c2ccc(-c3ccc4c(c3)OCO4)cc21,-4,84*,6,49*,41*
CCCN1[C@H](C(=O)N(C)C)[C@@H](CO)[C@@H]2Cn3c(ccc(-c4ccc(OC)cc4)c3=O)[C@@H]21,.,.,.,4,.
COC(=O)c1cccc(NC(=O)Nc2ccc(Cl)c(Cl)c2)c1,-3,3,-2,71*,-2
CC(C)(C)c1csc(N/N=C/c2ccc(O)cc2)n1,72*,97*,6,?,11
CN1CCc2c(sc(/N=C/c3ccco3)c2C(N)=O)C1,15,4,-1,-6,6
Fc1ccc(/C=C\c2nccc3c2[nH]c2ccccc23)cc1,35,0,6,12,3
C[C@@H]1CN([C@@H](C)CO)C(=O)c2cc(NC(=O)Nc3ccccc3)ccc2O[C@@H]1CN(C)Cc1ccc(-c2ccccc2)cc1,.,.,.,5,.
CC(C)NC(=O)Nc1ccc2c(c1)C(=O)N([C@@H](C)CO)C[C@@H](C)[C@H](CN(C)C(=O)Nc1ccc3c(c1)OCO3)OCCCC[C@@H](C)O2,.,.,.,1,.
